Measured values reported in paper PMC5540273 (PLoS ONE, 2017).

Key:
Conditions in all cases: concentration: 1 μM, replicates: in singlicate; n = 1
PCTK2 = test system: T1, PCTK2
T1 construct: gene CDK17

PCTK3 = test system: T2, PCTK3
T2 construct: gene CDK18

PDGFRA = test system: PDGFRA
PDGFRB = test system: PDGFRB
PDPK1 = test system: PDPK1
PFTAIRE2 = test system: PFTAIRE2
PFTK1 = test system: T3, PFTK1
T3 construct: gene CDK14

PHKG1 = test system: PHKG1
PHKG2 = test system: PHKG2
PIK3C2B = test system: PIK3C2B
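Also: KINOMEscan kinase panel screen.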

Row | Structure (SMILES) | %Inh (PCTK2) [%] | %Inh (PCTK3) [%] | %Inh (PDGFRA) [%] | %Inh (PDGFRB) [%] | %Inh (PDPK1) [%] | %Inh (PFTAIRE2) [%] | %Inh (PFTK1) [%] | %Inh (PHKG1) [%] | %Inh (PHKG2) [%] | %Inh (PIK3C2B) [%]
1 | O=C(Nc1n[nH]c2nc(-c3cccc(O)c3)ccc12)C1CC1 [SB-711805] | 35 | 0 | 52 | 50 | 5 | 21 | 4 | 0 | 0 | 4
2 | Cc1nn2c(=O)cc(N3CCO[C@H](C)C3)nc2n1Cc1cccc(Cl)c1Cl [GSK2373693] | 0 | 8 | 1 | 65 | 0 | 9 | 5 | 0 | 0 | 99.4
3 | COC(=O)Nc1nc2ccc(Oc3ccc(NC(=O)Nc4cc(C(F)(F)F)ccc4F)cc3)cc2[nH]1.Cl [GW654607] | 10 | 14 | 96.6 | 100 | 0 | 89 | 47 | 0 | 0 | 0
4 | CN(C)CCOc1ccc(-c2cc(-c3ccc(Cl)c(O)c3)c(-c3ccncc3)[nH]2)cc1.Cl.Cl [SB-684387] | 13 | 1 | 12 | 30 | 0 | 20 | 19 | 0 | 0 | 10
5 | COc1cccc(NC(=O)NCCNc2ccnc(Nc3ccc(F)cc3)n2)c1 [GSK1379879] | 0 | 0 | 0 | 53 | 0 | 6 | 18 | 0 | 0 | 0
6 | CCNC(=O)/C=C/c1n[nH]c2cc(Sc3ccccc3C(=O)NC)ccc12 | 0 | 10 | 100 | 99.9 | 6 | 0 | 13 | 14 | 19 | 0
7 | Cl.N#CCc1ccc(Nc2nccc(Nc3ccc(Oc4ccccc4)cc3)n2)cc1 [GW639905] | 0 | 8 | 31 | 99.6 | 17 | 4 | 0 | 0 | 0 | 0
8 | CC(C)c1nc(-c2ccc(F)c(NS(=O)(=O)c3c(F)cccc3F)c2)c(-c2ccnc(Nc3ccc(N4CCOCC4)nc3)n2)s1 [GSK1804250] | 94.9 | 76 | 88 | 99.6 | 11 | 11 | 71 | 0 | 9 | 17
9 | Cc1ccc(NC(=O)c2ccnc(N3CCCCC3)c2)cc1-c1ccc(C(=O)NCC2CC2)cc1 [GW775610] | 15 | 0 | 59 | 98.3 | 0 | 19 | 0 | 0 | 0 | 18
10 | Cl.O=C(Nc1ccc(Oc2ccc3[nH]c(NC(=O)c4ccco4)nc3c2)cc1)Nc1cc(C(F)(F)F)ccc1F [GW683134] | 0 | 8 | 92.6 | 100 | 14 | 27 | 14 | 0 | 0 | 100
11 | O=C(O)C(F)(F)F.O=c1[nH]ccc2nc(N[C@@H]3CCNC3)nc(Nc3ccc4c(c3)S(=O)(=O)CC4)c12 [GSK2181306] | 71 | 38 | 94.1 | 99.6 | 93.5 | 14 | 14 | 96.9 | 93.7 | 12
12 | Fc1cc(Cl)ccc1Nc1ccnc2cc(-c3ccc(CN4CCOCC4)o3)ccc12 [GW560109] | 0 | 0 | 99.6 | 100 | 8 | 12 | 0 | 13 | 0 | 0
13 | O=C(O)C(F)(F)F.O=c1[nH]ccc2nc(N[C@@H]3CCNC3)nc(Nc3cc(Cl)cc(Cl)c3)c12 [GSK2188764] | 22 | 25 | 46 | 94.8 | 76 | 20 | 27 | 96.1 | 94.7 | 13
14 | COc1cccc(CC(=O)N2CCc3cc(-c4cn(C)c5ncnc(N)c45)ccc32)c1 [GSK2608899] | 0 | 4 | 88 | 99.2 | 20 | 12 | 0 | 0 | 0 | 83
15 | CCn1c(-c2nonc2N)nc2c(-c3ccccc3)ncc(OCCCN)c21.O=C(O)C(F)(F)F.O=C(O)C(F)(F)F [GSK260205] | 0 | 0 | 18 | 98.8 | 0 | 0 | 13 | 0 | 0 | 1
16 | Cn1cc(-c2ccc3c(c2)CCN3C(=O)Cc2cc(F)cc(F)c2F)c2c(N)ncnc21 [GSK2634140] | 0 | 7 | 59 | 98 | 0 | 3 | 10 | 0 | 0 | 82
